We go through 19 compounds from PubChem BioAssay (NCATS).

Inconclusive results are not listed. Calls of active or inactive are those of the source. Unless noted, the call rests on the fitted dose curve; in most records, active means well fitted curve in the direction sought with a large enough effect; inconclusive means small, poorly fitted or top-dose-only effect, or another doubt; inactive means no such curve, though single readings can be large; an effect the other way counts as inactive or inconclusive.

A short description of assay [1]: P-glycoprotein substrates identified in KB-8-5-11 adenocarcinoma cell line, qHTS therapeutic library screen (AID 1346987). Further: nearly all actives have a fitted effect of over 65% in size. Further: potency means the concentration at half of the fitted maximal effect. Summed up:
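In this qHTS, P-gp-rich KB-8-5-11 cells received library compounds across a concentration range. Viability was quantified by luminescence after 72 h at 37 degree C.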
In general terms: In qHTS, concentration-response curves come from the screen itself.

For assay [2], the system named is Zika virus NS2B-NS3 protease (unlinked complex). As to the kind of experiment: Primary screen GU Rhodamine qHTS for Zika virus inhibitors: Unlinked NS2B-NS3 protease assay (AID 1347159). Further: nearly all actives have a fitted effect of over 60% in size. Further: potency means the concentration at half of the fitted maximal effect. On activity change, negative = inhibition: on the % scale 0 is the no-effect control and ±100 the full control effect. A digest of the protocol: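 In dose–response format, inhibition of unlinked protease (25 nM) was measured with 1.5 microM bis-peptide Rhodamine110 substrate. Aprotinin served as the intraplate control.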

Assay [3] has as its target Cytochrome P450 2D6 (Homo sapiens) (UniProt P10635). As to the kind of experiment: Cytochrome P450 family 2 subfamily D member 6 (CYP2D6) small molecule antagonists: luciferase biochemical (cell-free) qHTS assay (AID 1645840; active means well fitted curve in the direction sought with a large enough effect in the repeat runs; an effect the other way counts as inactive or inconclusive; further: nearly all actives have a fitted effect of over 55% in size; further: potency means the concentration at half of the fitted maximal effect; on activity change, negative = inhibition: on the % scale 0 is the no-effect control and ±100 the full control effect). Summed up: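 P450-Glo CYP2D6 system: proluciferin substrate converted by enzyme to luciferin, read by luminescence proportional to activity. Enzyme-substrate mix with compound 10 min at room temperature, then NADPH regeneration 1 h before detection reagent.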

In assay [4] the target is Catechol O-methyltransferase (Homo sapiens) (UniProt P21964). As to the kind of experiment: Confirmatory Screen for Target Class Profiling of Small Molecule Inhibitors of Methyltransferases (AID 1745852; calls by dose curve; further: potency means the concentration at half of the fitted maximal effect). Particulars: MTase-Glo luminescence, SAH detection, recombinant enzyme; measured here: COMT max response; stronger effect = lower value.
Chain of Catechol O-methyltransferase (Homo sapiens) (P21964 whole entry, looked up): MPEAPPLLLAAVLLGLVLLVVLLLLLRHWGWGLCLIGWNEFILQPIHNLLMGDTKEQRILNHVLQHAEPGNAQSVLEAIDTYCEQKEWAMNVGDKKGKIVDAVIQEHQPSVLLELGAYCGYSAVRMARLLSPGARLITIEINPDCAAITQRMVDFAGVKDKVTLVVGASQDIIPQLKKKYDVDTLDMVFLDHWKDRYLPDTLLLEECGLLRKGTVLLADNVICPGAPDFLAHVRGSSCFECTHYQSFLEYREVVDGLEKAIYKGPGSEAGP
Assay [5] addresses Guanidinoacetate N-methyltransferase (Homo sapiens) (UniProt Q14353). The assay is described as above. Particulars: activity change, negative = inhibition: at 57.3 µM (top of the series) unless noted.
In assay [6] the target is Nicotinamide N-methyltransferase (Homo sapiens) (UniProt P40261). The description is as above. Particulars: MTase-Glo luminescence, SAH detection, recombinant enzyme; measured here: NNMT max response; stronger effect = lower value.
Chain of Nicotinamide N-methyltransferase (Homo sapiens) (P40261 whole entry, looked up): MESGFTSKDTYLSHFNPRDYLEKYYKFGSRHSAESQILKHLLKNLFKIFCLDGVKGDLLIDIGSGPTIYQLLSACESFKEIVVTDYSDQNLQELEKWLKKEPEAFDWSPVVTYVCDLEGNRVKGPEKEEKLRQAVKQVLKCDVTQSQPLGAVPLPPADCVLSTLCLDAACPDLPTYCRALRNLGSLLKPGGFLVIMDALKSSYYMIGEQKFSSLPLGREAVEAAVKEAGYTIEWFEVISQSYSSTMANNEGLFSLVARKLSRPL
Assay [7] addresses Phenylethanolamine N-methyltransferase (Homo sapiens) (UniProt P11086). The description is as above. The settings on record: MTase-Glo luminescence, SAH detection, recombinant enzyme; measured here: PNMT max response; stronger effect = lower value.
The nature of assay [8]: Primary fluorescence-based thiol-reactive (MSTI) qHTS assay for identification of artifact compounds. (AID 1845221).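 Further: thiol-reactive compounds lower the probe fluorescence signal; nearly all actives have a fitted effect of over 65% in size.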 Summed up:
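First, 4 uM MSTI in 2% DMSO/PBS pH 7.4 was dispensed; next, compounds were added; then plates sat 1 h at room temperature without light. Finally, emission at 598 nm was recorded.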

Assay [9] concerns CRL-7250. As to the kind of experiment: Cytotoxic Profiling of Annotated Libraries Using Quantitative High-Throughput Screening (AID 1296008). Further: nearly all actives have a fitted effect of over 60% in size. Further: potency means the concentration at half of the fitted maximal effect. On max response: on the % scale 0 is the no-effect control and ±100 the full control effect. The settings on record: Five cell lines viability, CellTiter-Glo ATP luminescence, 48-72 h; max response: stronger effect = lower value. Summed up: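 Cells exposed to compounds for 48 or 72 hr at 37 degrees Celsius. Viability read as ATP-coupled luminescence with CellTiter-Glo after 10 min at room temperature.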

Assay [10] has as its system CAOV3. As to the kind of experiment: Primary qHTS to identify gynecologic anti-cancer compounds using libraries of approved drugs and bioactive compounds (AID 1345084). Further: nearly all actives have a fitted effect of over 55% in size. Further: potency means the concentration at half of the fitted maximal effect. The settings on record: Gynecologic cancer cell panel viability, ATPlite luminescence, 48 h; series mostly up to 57.5 µM. Summed up: (§1)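 48 h compound exposure at 37 C, 5% CO2; five-point qHTS. ATPlite luminescence readout of cell ATP.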

For assay [11], the system named is SKOV3. Described as above. Particulars: Gynecologic cancer cell panel viability, ATPlite luminescence, 48 h; series mostly up to 57.5 µM. A digest of the protocol: as §1
Background: ATP-based viability assays read luminescence as a measure of living cells.

Assay [12] is described as follows: qHTS to identify inhibitors of the type 1 interferon - major histocompatibility complex class I in skeletal muscle: primary screen against the NCATS Mechanism Interrogation Plate v5.0 (MIPE) Libary (AID 1347411).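 Further: plate controls were vehicle for no effect and reference inhibitor for full effect; nearly all actives have a fitted effect of over 65% in size.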 Summed up: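 HLA-B HiBit myoblasts, dexamethasone-free medium + 4 ng/ml IFN-b, 24 h compound, 11-pt 1:3 from 46 uM final. Readout: Nano-Glo HiBiT lytic luminescence after 10 min lysis, RT.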

For assay [13], the target named is Cytochrome P450 2C9 (Homo sapiens) (UniProt P11712). As to the kind of experiment: Cytochrome P450 family 2 subfamily C member 9 (CYP2C9) small molecule antagonists: luciferase biochemical (cell-free) qHTS assay (AID 1645842; active means well fitted curve in the direction sought with a large enough effect in the repeat runs; an effect the other way counts as inactive or inconclusive; further: nearly all actives have a fitted effect of over 55% in size; further: potency means the concentration at half of the fitted maximal effect; on activity change, negative = inhibition: on the % scale 0 is the no-effect control and ±100 the full control effect). A digest of the protocol: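 P450-Glo CYP2C9 system: proluciferin substrate with enzyme in mix containing 0.4% BSA, 10 min at room temperature, then NADPH regeneration solution added and incubated 1 h at 37C. Detection reagent stopped reaction; luminescence read after 20 min as RLU.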
Chain of Cytochrome P450 2C9 (Homo sapiens) (P11712 whole entry, looked up): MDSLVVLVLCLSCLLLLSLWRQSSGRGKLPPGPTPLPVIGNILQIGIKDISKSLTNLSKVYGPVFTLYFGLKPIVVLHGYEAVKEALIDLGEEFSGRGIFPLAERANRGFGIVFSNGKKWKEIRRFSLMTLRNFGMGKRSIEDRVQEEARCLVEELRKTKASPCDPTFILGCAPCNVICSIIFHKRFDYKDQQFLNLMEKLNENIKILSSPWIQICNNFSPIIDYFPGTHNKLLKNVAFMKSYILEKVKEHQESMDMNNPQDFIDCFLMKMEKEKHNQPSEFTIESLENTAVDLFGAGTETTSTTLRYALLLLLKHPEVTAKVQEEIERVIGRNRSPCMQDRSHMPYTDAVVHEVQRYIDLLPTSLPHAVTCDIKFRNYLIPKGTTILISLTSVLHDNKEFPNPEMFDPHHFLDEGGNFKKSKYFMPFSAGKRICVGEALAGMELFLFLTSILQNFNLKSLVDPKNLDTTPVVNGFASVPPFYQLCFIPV

Assay [14] deals with PA-1. As to the kind of experiment: Primary qHTS to identify gynecologic anti-cancer compounds using libraries of approved drugs and bioactive compounds (AID 1345084). Further: nearly all actives have a fitted effect of over 55% in size. Further: potency means the concentration at half of the fitted maximal effect. Particulars: Gynecologic cancer cell panel viability, ATPlite luminescence, 48 h; series mostly up to 57.5 µM. A digest of the protocol:
as §1

Assay [15] deals with HACAT. As to the kind of experiment: qHTS assay to identify novel small-molecules to repurpose for Merkel cell carcinoma treatment (AID 1296009). Further: nearly all actives have a fitted effect of over 60% in size. Particulars: MCC and control cell lines, CellTiter-Glo viability, 72 h; at 44.8 µM (top of the series) unless noted. Summed up:
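CellTiter-Glo luminescence after 72 hr compound exposure at 37 degree celsius gave cell viability. Libraries NPC and MIPE were run as 8- and 11-point dose responses; RLUs normalized to DMSO (negative) and no-cell (cytotoxicity) controls.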

The nature of assay [16]: Confirmatory screen GU Rhodamine qHTS for Zika virus inhibitors qHTS (AID 1347157). Further: potency means the concentration at half of the fitted maximal effect; nearly all actives have a fitted effect of over 70% in size. A digest of the protocol: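 Noncovalent NS2B hydrophilic domain/NS3 protease complex (25 nM final) in 10 mM Tris-HCl pH 8.0, 0.01% Tween 20, preincubated 15 min with compounds (up to 114 microM), then 1.5 microM Rhodamine110 substrate. Fluorescence change over 15 min fitted to 4-parameter Hill.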

Assay [17] relates to Zika virus NS2B-NS3 protease (linked construct). As to the kind of experiment: 384 well plate NINDS Rhodamine confirmatory qHTS for Zika virus inhibitors (AID 1347164).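 Further: fluorescence from protease cleavage of Ac-LKRR-rhodamine 110 substrate; potency means the concentration at half of the fitted maximal effect; nearly all actives have a fitted effect of over 65% in size.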 A digest of the protocol:
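Enzyme (final 5/30/60 nM) + cpd (DMSO), ~15 min; add Ac-LKRR-Rd 10 microM final; 25 min RT, dark; FI ex 485/em 538; normalized to no-enzyme, no-inhibitor ctrls; aprotinin intraplate ctrl.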

Assay [18] is described as follows: Tertiary RLuc qRT-PCR qHTS assay for Zika virus inhibitors (AID 1347169). A digest of the protocol:
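Vero, 1,000 cells/well, o/n 37 C; cpd pinned in DMSO; ZIKV-RLuc Cambodian, MOI 1-2, 48-72 h 37 C; live-cell RLuc substrate, lum read at 1-1.5 h.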
(In general: Real-time PCR tracks product formation cycle by cycle.)

Chain of Cytochrome P450 2D6 (Homo sapiens) (P10635 whole entry, looked up): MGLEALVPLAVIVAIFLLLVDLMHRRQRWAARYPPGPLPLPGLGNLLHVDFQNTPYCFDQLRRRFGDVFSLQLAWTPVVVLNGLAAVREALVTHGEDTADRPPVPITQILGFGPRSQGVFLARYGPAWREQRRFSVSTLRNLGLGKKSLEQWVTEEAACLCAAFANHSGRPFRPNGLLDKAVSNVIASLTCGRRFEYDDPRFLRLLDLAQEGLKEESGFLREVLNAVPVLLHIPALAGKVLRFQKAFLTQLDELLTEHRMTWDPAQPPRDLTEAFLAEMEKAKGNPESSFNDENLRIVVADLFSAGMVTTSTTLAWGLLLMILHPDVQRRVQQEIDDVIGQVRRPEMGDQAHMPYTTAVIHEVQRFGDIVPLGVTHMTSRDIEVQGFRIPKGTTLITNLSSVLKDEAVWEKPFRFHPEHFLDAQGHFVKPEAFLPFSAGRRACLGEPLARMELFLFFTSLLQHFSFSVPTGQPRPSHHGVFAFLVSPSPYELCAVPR
Chain of Phenylethanolamine N-methyltransferase (Homo sapiens) (P11086 whole entry, looked up): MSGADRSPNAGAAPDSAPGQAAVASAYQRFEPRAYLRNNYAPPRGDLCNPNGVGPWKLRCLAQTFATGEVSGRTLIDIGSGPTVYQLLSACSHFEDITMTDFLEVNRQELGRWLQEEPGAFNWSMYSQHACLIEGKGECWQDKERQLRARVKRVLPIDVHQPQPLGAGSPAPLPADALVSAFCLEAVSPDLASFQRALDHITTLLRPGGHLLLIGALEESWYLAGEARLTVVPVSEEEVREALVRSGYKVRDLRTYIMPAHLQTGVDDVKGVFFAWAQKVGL

Take `CC(C)N(CCCNC(=O)Nc1ccc(C(C)(C)C)cc1)C[C@H]1O[C@@H](n2cc(Br)c3c(N)ncnc32)[C@H](O)[C@@H]1O`: the Potency entry in assay [1], in [2], in assay [8], in assay [10] and in assay [11] was “inactive” in each case. In addition, the Potency in assay [3] is 15.1 µM (active); in [5], 21.5 µM (active). Moreover, the activity is -65.3% in assay [4], -73.5% in [6] and -94.2% in [7]. Moreover, in assay [9], the max response was -23.7% (inactive).
With `Cn1cnc(-c2nccc3c(=O)[nH]c(OCCCC(F)(F)F)nc23)c1`, the Potency entry in assay [8] and in assay [10] was “inactive” in each case. Besides, the values for the Potency in assay [9] and in assay [11] were 5.8 µM (active) and 6.31 µM (active), respectively.
For the compound `Cn1nccc1Nc1nccc(-c2ccn([C@H](CO)c3ccc(Cl)c(F)c3)c(=O)c2)n1`, the Potency entry in assay [1], in assay [2], in assay [12], in assay [8] and in assay [10] was “inactive” in each case. For the same compound, the Potency in assay [13] was 19 µM (active). For the same compound, the outcome in assay [9] was “inactive”.
Turning to `C=C(C)[C@@H]1CC[C@]2(C(=O)O)CC[C@]3(C)C(CCC4[C@@]5(C)C[C@@H](O)[C@H](O)C(C)(C)C5CC[C@]43C)C12` (some centres not stated), the Potency result in assay [1], in [8] and in assay [14] was “inactive” in each case. For the same compound, the max response in assay [9] is 4.85% (inactive).
For the compound `CC(C)CCC[C@@H](C)[C@H]1CC[C@H]2[C@@H]3CC=C4C[C@@H](OC(=O)NCCN(C)C)CC[C@]4(C)[C@H]3CC[C@]12C`, the Potency result in [2], in assay [8] and in assay [14] was “inactive” each time. Moreover, in assay [9], the outcome is “inactive”. Besides, in assay [11], the Potency was 22.4 µM (active).
As to `Cn1cc(-c2cnc3ccc4ccc(CS(=O)(=O)NCc5ccccn5)cc4c(=O)c3c2)cn1`, the Potency entry in assay [2], in assay [12], in [13], in assay [5], in assay [8] and in assay [10] was “inactive” in each case. Also, in assay [14], the Potency entry was “inactive”. Further, the Potency in [3] is 12 µM (active). Also, the activity in assay [4] is -3.92%; in [6], -3.63%; in assay [7] it was -3.14%. In addition, the max response in assay [9] was -6.66% (inactive).
Turning to `O=C(c1ccc(F)c(F)c1Nc1ccc(I)cc1F)N1CC(O)(C2CCCCN2)C1` (configuration not stated), the Potency in [1] is 18.4 µM (active); in assay [9], 9.2 µM (active); in assay [11], 20 µM (active). Moreover, the Potency result in assay [8] was “inactive”.
Turning to `COc1cc(-c2cc(-c3ccc(N4CCNCC4)cc3)cnc2C)cc(OC)c1OC`, the Potency result in [12], in assay [3] and in assay [14] was “inactive” each time. Also, the Potency in assay [13] is 19 µM (active). The outcome in [9] and in assay [15] was “inactive” throughout.
For the compound `CC1CCC(n2c3cnccc3c3cnc(Nc4ccc5c(n4)CCN(C(=O)CO)C5)nc32)CC1` (configuration not stated), the Potency in assay [1] was 5.8 µM (active). The Potency entry in assay [2], in assay [3] and in [8] was “inactive” throughout. The activity change, negative = inhibition in assay [12] was -18.6% [at 8.44 µM] (inactive). Also, the max response in assay [9] was -12.2% (inactive).
As for `C=C1CC[C@@H]2[C@](C)(CO)[C@H](O)CC[C@@]2(C)[C@@H]1C/C=C1/C(=O)OC[C@@H]1O`, the Potency entry in assay [2] and in assay [8] was “inactive” in each case. Besides, the max response in [9] is -17.3% (inactive). In addition, the outcome in assay [15] is “inactive”.
Turning to `CN(C)C(=O)c1cc2cnc(Nc3ccc(N4CCNCC4)cn3)nc2n1C1CCCC1`, the Potency entry in assay [2], in assay [12], in assay [3], in assay [10] and in [11] was “inactive” throughout. Moreover, in assay [9], the max response was 3.25% (inactive).
With `COc1cc(O)ccc1OCCNCC(O)COc1cccc2[nH]c3ccccc3c12` (configuration not stated), the Potency entry in [2] and in assay [14] was “inactive” in each case. The max response in assay [9] is -16.8% (inactive). Also, in assay [15], the outcome is “inactive”.
As for `O=C(c1ccc(F)c(F)c1Nc1ccc(I)cc1F)N1CC(O)([C@@H]2CCCCN2)C1`, the Potency in assay [1] was 20.6 µM (active); in assay [9], 7.31 µM (active). Also, the Potency entry in [8] and in [14] was “inactive” in each case.
Take `CC(C)(C)c1ccc(CNC(=S)NCc2ccc(NS(C)(=O)=O)c(F)c2)cc1`: the Potency in assay [3] was 3.38 µM (active); in assay [13], 0.151 µM (active). Besides, the Potency result in assay [8] and in assay [14] was “inactive” each time. Moreover, the max response in assay [9] was -28.3% (inactive).
Turning to `CC(=O)N1c2ccc(-c3ccc(C(=O)O)cc3)cc2C(Nc2ccc(Cl)cc2)CC1C` (configuration not stated), the Potency in [16] is 17.5 µM (active); in [2] it was 20 µM (active); in assay [17] it was 70.8 µM (active); in assay [13], 8.49 µM (active); in [9], 1.03 µM (active); in assay [11], 3.98 µM (active). Also, the Potency result in assay [3] and in assay [10] was “inactive” in each case.
As to `CCOC(=O)c1cccc(CNc2ccc(N(C)C(=O)Nc3ccccc3)cc2)c1`, the Potency entry in [2] was “inactive”. Further, the Potency in assay [3] was 5.35 µM (active); in [13] it was 0.601 µM (active); in [9], 1.3 µM (active); in assay [11] it was 14.1 µM (active).
In the case of `CC1CCN(C(c2ccc(F)cc2)c2ccc(C(C)C(=O)O)cc2-c2ccc(C(F)(F)F)cc2)CC1` (configuration not stated), the Potency in [16] was 3.93 µM (active); in assay [2] it was 1.58 µM (active); in assay [17], 2.51 µM (active); in assay [18], 6.58 µM (active); in [13], 9.52 µM (active). Further, the activity was 4.19% in [4], -58.6% in [6] and 4.79% in [7]. Further, the activity change, negative = inhibition in assay [5] was 0%. For the same compound, in assay [9], the max response was -3.89% (inactive). In addition, the Potency result in assay [10], in [14] and in [11] was “inactive” in each case.
For `CCC[C@@H](NC(=O)N1C(=O)C(CC)(CC)[C@@H]1Oc1ccc(C(=O)N2CCN(C)CC2)cc1)c1ccc2c(c1)OCO2`, the Potency in assay [1] is 20.6 µM (active); in assay [3], 16.9 µM (active); in assay [13], 3.38 µM (active). Besides, the Potency result in [2], in assay [14] and in assay [11] was “inactive” throughout. Besides, the max response in [9] is -1.89% (inactive). The outcome in [15] was “inactive”.
As to `COc1cccc(CNC(=O)Nc2nc(-c3ccncc3)cs2)c1`, the Potency in assay [3] is 0.601 µM (active); in [13] it was 0.239 µM (active). Also, the Potency result in assay [8], in [14] and in assay [11] was “inactive” throughout. In addition, in assay [9], the max response was -25.8% (inactive).
